Laboratory results published in PubChem BioAssay (Tox21).
Records with an inconclusive call do not appear. Calls of active or inactive are those of the source. Unless noted, the call rests on the fitted dose curve.

How the values were obtained:
[1] = Nuclear factor erythroid 2-related factor 2/antioxidant responsive element (Nrf2/ARE) small molecule agonists: qHTS cell viability counter screen in human keratinocytes (AID 1919968; active means well fitted curve in the direction sought with a large enough effect in the repeat runs; an effect the other way counts as inactive or inconclusive; further: nearly all actives have a fitted effect of over 55% in size)
Outline: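 Cytotoxicity was multiplexed with the Nrf2/ARE luciferase assay in the same wells. Stably transfected HaCaT keratinocytes were treated with test compounds for 23 h at 37 C. Cell viability was then measured by CellTiter-Fluor fluorescence.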

[2] = target: Gonadotropin-releasing hormone receptor (Homo sapiens) (UniProt P30968); assay: Human gonadotropin-releasing hormone receptor (GnRHR) small molecule agonists, calcium flux assay in GnRHR-HEK293 cells (AID 1920063); further: nearly all actives have a fitted effect of over 35% in size
Outline: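 Agonist activity was measured as intracellular calcium flux in HEK293 cells engineered to stably express human GnRHR. After dye loading for 1 hour at 37 C, compounds in DMSO were added and fluorescence was followed for 3 minutes.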

[3] = target: KiSS-1 receptor (Homo sapiens) (UniProt Q969F8); assay: Human kisspeptin (KISS1R) small molecule agonists, calcium flux assay in KISS1R-HEK293 cells (AID 1920064; active means well fitted curve in the direction sought with a large enough effect in the repeat runs; an effect the other way counts as inactive or inconclusive)
Outline: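 Agonist activity is monitored as intracellular calcium rise in engineered HEK293 cells carrying human KISS1R. Cells are dye-loaded for 1 h at 37 C before compound addition, and fluorescence is recorded for 3 min.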

[4] = p53 small molecule agonists, cell-based qHTS assay with human liver microsomes (AID 1963577);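 further: p53 response element beta-lactamase reporter cells with liver microsomes plus NADPH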
Outline: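 With metabolic activation: human liver microsomes (0.5 mg/mL final) plus NADPH (0.5 mg/mL final) added alongside compounds to p53RE-bla cells; 16 h 37 C exposure; beta-lactamase read by LiveBLAzer fluorescence.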

[5] = p53 small molecule agonists, cell-based qHTS assay with rat liver microsomes (AID 1963578)
Outline: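 Metabolic activation by rat liver microsomes and NADPH, each 0.5 mg/mL final, added right after compounds to p53RE-bla reporter cells (4,000/well, plated 5 h earlier). 16 h at 37 C, then LiveBLAzer substrate for 2 h at room temperature in the dark; fluorescence read-out.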

[6] = p53 small molecule agonists, cell-based qHTS assay with rat liver microsomes: qHTS cell viability counter screen (AID 1963580); further: nearly all actives have a fitted effect of over 45% in size
Outline: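 Counter screen for cytotoxicity under metabolic activation: rat liver microsomes and NADPH, 0.5 mg/mL final each, added with compounds to p53RE-bla HCT-116 cells; 16 h at 37 C, then ATP luminescence read.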

[7] = p53 small molecule agonists, cell-based qHTS assay: qHTS cell viability counter screen (AID 1963581); further: nearly all actives have a fitted effect of over 45% in size
Outline: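 Viability was counter-screened in parallel with the p53 agonist reporter by measuring intracellular ATP luminescence in the same HCT-116 p53RE-bla wells after 16 h compound treatment at 37 C.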

[8] = p53 small molecule agonists, cell-based qHTS assay (AID 1963582; active means well fitted activation curve with a large enough effect in the signal ratio in the repeat runs, not every such curve was filed as active; the % refers to the signal ratio)
Outline: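 Cells carrying a p53-responsive bla reporter are treated with test compounds for 16 h at 37 C; beta-lactamase activity is then detected with LiveBLAzer B/G FRET substrate after 2 h at room temperature.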

[9] = target: 5-hydroxytryptamine receptor 2A (Homo sapiens) (UniProt P28223); assay: 5-hydroxytryptamine receptor 2A (HTR2A) small molecule antagonists, cell-based qHTS assay (AID 1963586); further: nearly all actives have a fitted effect of over 45% in size
Outline: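 CHO cells stably expressing human HTR2A were plated for 18 h at 37 C, then loaded with calcium dye for 1 h. Compounds were preincubated 5 min at room temperature before DOI (4 nM solution) was added. Kinetic fluorescence was read for 3 min.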

[10] = target: 5-hydroxytryptamine receptor 2A (Homo sapiens) (UniProt P28223); assay: 5-hydroxytryptamine receptor 2A (HTR2A) small molecule agonists, cell-based qHTS assay (AID 1963587); further: nearly all actives have a fitted effect of over 30% in size
Outline: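 HTR2A-CHO cells, plated 18 h at 37 C/5% CO2, dye-loaded 1 h at 37 C; compounds in DMSO added by pin tool (agonist mode). Intracellular calcium flux read as kinetic fluorescence on FDSS over 2 min at 1 s intervals.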

[11] = target: Muscarinic acetylcholine receptor M1 (Homo sapiens) (UniProt P11229); assay: Cholinergic receptor muscarinic 1 (CHRM1) small molecule agonists, cell-based qHTS assay (AID 1963589); further: nearly all actives have a fitted effect of over 35% in size
Outline: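 Cells were plated and incubated 18 h at 37 C/5% CO2, loaded with calcium dye for 1 h at 37 C, then treated with compounds in DMSO. Fluorescence was recorded kinetically at 1 sec intervals.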

[12] = cAMP Responsive Elements (CRE) small molecule agonists, cell-based qHTS assay (AID 1963590)
Outline: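 Cells carrying a CRE-driven beta-lactamase reporter (HEK 293T) are seeded, incubated overnight (18 h), and treated with test compounds for 3 h at 37 C; reporter activity is then detected with a FRET substrate after 2 h at room temperature.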

[13] = cAMP Responsive Elements (CRE) small molecule antagonists, cell-based qHTS assay (AID 1963591; active means well fitted inhibition curve with a large enough effect in the signal ratio in the repeat runs, not every such curve was filed as active; the % refers to the signal ratio)
Outline: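 Cells (CRE-bla HEK 293T, DMEM with 10% dialyzed FBS and 25 mM HEPES) are seeded and incubated 18 h. Compounds are added with NKH477 agonist at 0.25 uM final for 3 h, then FRET substrate for 2 h.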

[14] = target: Beta-2 adrenergic receptor (Homo sapiens) (UniProt P07550); assay: Adrenergic beta2 receptor (ADRB2) small molecule antagonists, cell-based qHTS assay (AID 1963592); further: series mostly up to about 92 µM; nearly all actives have a fitted effect of over 50% in size
Outline: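 Assay format: CHO-ADRB2 cells, 18-20hr seeding at 37C/5% CO2, then compound plus 1nM isoproterenol agonist mix for 0.5hr RT. Homogeneous time-resolved fluorescence cAMP detection after 1hr, expressed as 665/615 nm ratio.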

[15] = target: D(2) dopamine receptor (Homo sapiens) (UniProt P14416); assay: Dopamine D2 receptor (DRD2) small molecule agonists, cell-based qHTS assay (AID 1963594); further: nearly all actives have a fitted effect of over 35% in size
Outline: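 HEK293 cells stably expressing DRD2 were cultured 24 h at 37 C, then given Ro20-1724 (0.1 mM final) and compounds for 10 min at room temperature. NKH477 (200nM) was then added for 30 min. cAMP was read by HTRF.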

[16] = target: D(2) dopamine receptor (Homo sapiens) (UniProt P14416); assay: Dopamine D2 receptor (DRD2) small molecule antagonists, cell-based qHTS assay (AID 1963595; active means well fitted inhibition curve with a large enough effect in the signal ratio in the repeat runs, with a control signal flat; the % refers to the signal ratio)
Outline: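 Antagonist mode in DRD2-HEK293 cells: after compound addition with 0.1 mM Ro20-1724, cells received quinpirole (12 nM) and NKH477 (200 nM) for 30 min at room temperature; HTRF cAMP read after 1 h detection.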

[17] = G protein-coupled receptor (GPCR) small molecule agonists, calcium flux assay: HEK293 wild type cell line counter screen (AID 1920065)
Outline: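 Seed cells, incubate 18 h (37 C, 5% CO2); add calcium dye, 1 h at 37 C; pin-transfer compounds, ATP control or DMSO; read fluorescence 480/540 nm each second for 3 min.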

[18] = p53 small molecule agonists, cell-based qHTS assay with human liver microsomes: qHTS cell viability counter screen (AID 1963579); further: nearly all actives have a fitted effect of over 45% in size
Outline: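 Metabolic activation used human liver microsomes and NADPH, both 0.5 mg/mL final, over 16 hours at 37 C on p53RE-bla cells (4,000/well). Cytotoxicity measured by CellTiter-Glo luminescence, 30 min at room temperature.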

[19] = target: Muscarinic acetylcholine receptor M1 (Homo sapiens) (UniProt P11229); assay: Cholinergic receptor muscarinic 1 (CHRM1) small molecule antagonists, cell-based qHTS assay (AID 1963588); further: nearly all actives have a fitted effect of over 40% in size
Outline: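 Compounds were tested at 15 concentrations in three independent runs. Dye-loaded CHRM1-CHO cells were exposed 5 min at room temperature before stimulation by acetylcholine added at 50nM. Intracellular calcium was read kinetically on FDSS for 3 min.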

[20] = target: Beta-2 adrenergic receptor (Homo sapiens) (UniProt P07550); assay: Adrenergic beta2 receptor (ADRB2) small molecule agonists, cell-based qHTS assay (AID 1963593);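 further: CHO cells stably overexpressing human ADRB2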
Outline: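 CHO cells stably over-expressing ADRB2 were plated overnight at 37C, then dosed with compounds plus a stimulation mix containing 100uM IBMX and 25uM Ro-20-1724 for 0.5hr at room temperature. cAMP was measured by HTRF competition, 1hr.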

Measured: Potency

5-hydroxytryptamine receptor 2A (Homo sapiens), sequence (P28223 whole entry, looked up): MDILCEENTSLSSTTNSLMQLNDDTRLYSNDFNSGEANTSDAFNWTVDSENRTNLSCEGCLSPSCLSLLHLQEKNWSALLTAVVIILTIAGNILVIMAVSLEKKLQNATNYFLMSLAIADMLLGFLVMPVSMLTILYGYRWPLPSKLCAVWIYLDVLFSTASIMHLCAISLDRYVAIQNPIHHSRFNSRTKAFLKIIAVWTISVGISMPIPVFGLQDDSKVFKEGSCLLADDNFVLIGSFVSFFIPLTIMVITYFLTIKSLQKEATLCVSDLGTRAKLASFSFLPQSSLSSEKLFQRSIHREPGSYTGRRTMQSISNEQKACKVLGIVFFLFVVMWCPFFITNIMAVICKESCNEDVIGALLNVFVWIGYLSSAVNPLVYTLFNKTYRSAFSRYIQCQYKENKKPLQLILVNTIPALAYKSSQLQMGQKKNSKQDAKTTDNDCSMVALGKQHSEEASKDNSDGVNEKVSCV
D(2) dopamine receptor (Homo sapiens), sequence (P14416 whole entry, looked up): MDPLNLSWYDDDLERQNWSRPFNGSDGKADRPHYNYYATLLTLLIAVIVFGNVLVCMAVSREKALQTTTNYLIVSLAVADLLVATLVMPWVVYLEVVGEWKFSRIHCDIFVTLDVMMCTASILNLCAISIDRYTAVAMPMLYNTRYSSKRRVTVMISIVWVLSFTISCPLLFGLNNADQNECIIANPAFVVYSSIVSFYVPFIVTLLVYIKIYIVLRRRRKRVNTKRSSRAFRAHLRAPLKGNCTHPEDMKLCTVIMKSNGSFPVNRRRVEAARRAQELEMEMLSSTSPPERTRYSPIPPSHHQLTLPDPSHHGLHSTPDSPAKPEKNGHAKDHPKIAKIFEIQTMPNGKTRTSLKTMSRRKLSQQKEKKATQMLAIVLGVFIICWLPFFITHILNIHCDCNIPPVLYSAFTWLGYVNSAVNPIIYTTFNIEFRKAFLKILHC
Gonadotropin-releasing hormone receptor (Homo sapiens), sequence (P30968 whole entry, looked up): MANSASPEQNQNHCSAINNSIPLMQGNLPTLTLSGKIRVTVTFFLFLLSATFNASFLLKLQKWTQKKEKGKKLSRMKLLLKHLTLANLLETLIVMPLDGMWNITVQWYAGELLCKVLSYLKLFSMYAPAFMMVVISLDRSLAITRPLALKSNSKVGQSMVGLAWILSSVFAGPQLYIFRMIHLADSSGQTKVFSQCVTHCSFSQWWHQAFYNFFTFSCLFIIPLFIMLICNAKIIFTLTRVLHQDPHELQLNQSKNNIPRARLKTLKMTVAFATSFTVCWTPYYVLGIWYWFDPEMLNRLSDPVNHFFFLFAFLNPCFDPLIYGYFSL
Beta-2 adrenergic receptor (Homo sapiens), sequence (P07550 whole entry, looked up): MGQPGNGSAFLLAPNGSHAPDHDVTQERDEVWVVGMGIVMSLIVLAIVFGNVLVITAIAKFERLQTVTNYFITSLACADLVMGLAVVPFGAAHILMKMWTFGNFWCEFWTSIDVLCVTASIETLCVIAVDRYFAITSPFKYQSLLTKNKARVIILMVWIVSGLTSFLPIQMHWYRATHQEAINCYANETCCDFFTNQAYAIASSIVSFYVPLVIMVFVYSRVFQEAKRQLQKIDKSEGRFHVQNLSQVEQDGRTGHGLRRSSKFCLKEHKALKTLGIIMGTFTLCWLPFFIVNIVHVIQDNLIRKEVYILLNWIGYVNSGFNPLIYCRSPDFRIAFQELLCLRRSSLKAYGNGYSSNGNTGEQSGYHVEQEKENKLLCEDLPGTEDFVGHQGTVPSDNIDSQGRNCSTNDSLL
Muscarinic acetylcholine receptor M1 (Homo sapiens), sequence (P11229 whole entry, looked up): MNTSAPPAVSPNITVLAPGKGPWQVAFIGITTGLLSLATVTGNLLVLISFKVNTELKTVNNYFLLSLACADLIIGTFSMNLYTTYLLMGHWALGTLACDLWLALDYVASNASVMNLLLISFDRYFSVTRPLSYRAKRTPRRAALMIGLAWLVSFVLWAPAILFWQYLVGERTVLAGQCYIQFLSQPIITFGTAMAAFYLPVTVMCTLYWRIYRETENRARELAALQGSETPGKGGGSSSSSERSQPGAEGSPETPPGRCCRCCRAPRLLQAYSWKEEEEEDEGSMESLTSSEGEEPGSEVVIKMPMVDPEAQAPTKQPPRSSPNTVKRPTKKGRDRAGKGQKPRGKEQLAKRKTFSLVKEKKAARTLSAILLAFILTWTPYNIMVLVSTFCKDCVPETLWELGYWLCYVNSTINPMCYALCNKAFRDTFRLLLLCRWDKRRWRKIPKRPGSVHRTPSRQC
KiSS-1 receptor (Homo sapiens), sequence (Q969F8 whole entry, looked up): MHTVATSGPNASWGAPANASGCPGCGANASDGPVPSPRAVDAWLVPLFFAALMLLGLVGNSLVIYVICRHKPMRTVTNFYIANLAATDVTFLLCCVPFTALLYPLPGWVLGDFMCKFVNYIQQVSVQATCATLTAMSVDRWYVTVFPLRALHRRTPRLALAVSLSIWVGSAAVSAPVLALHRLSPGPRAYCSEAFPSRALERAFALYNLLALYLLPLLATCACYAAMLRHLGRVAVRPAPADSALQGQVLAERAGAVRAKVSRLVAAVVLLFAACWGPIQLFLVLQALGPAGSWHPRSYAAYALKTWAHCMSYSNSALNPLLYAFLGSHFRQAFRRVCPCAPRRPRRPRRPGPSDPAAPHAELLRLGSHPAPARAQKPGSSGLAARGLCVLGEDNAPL

CC(C)=CC(C)(C)C
inactive: [1] | [2] | [3] | [4] | [5] | [6] | [7] | [8] | [9] | [10] | [11] | [12] | [13] | [14] | [15] | [16]

CC(C)CCOC(=O)/C=C/c1ccccc1
inactive: [1] | [2] | [17] | [4] | [5] | [18] | [6] | [7] | [8] | [9] | [10] | [19] | [11] | [12] | [13] | [14] | [20] | [15] | [16]

CC(=O)c1ccc(OCC(=O)N2CCCCC2)cc1
inactive: [1] | [2] | [3] | [4] | [5] | [18] | [6] | [7] | [8] | [9] | [10] | [19] | [11] | [12] | [13] | [14] | [15] | [16]

CCOc1ccc2c(c1)C(C)CC(C)(C)N2 (centres undefined)
inactive: [1] | [2] | [3] | [17] | [7] | [9] | [10] | [19] | [11] | [12] | [14] | [15] | [16]

CC(N)=O
inactive: [1] | [2] | [3] | [17] | [7] | [9] | [10] | [19] | [12] | [13] | [14] | [15] | [16]

C=C(C)C(=O)OCCOc1ccccc1
inactive: [1] | [2] | [3] | [17] | [7] | [10] | [19] | [11] | [12] | [14] | [15]

CCCCCCCCCCCC(=O)OCC(O)CO (centres undefined)
inactive: [1] | [2] | [3] | [18] | [6] | [7] | [9] | [19] | [11] | [13] | [14] | [20] | [15] | [16]

O=C(O)c1cc(Br)c(O)c(Br)c1
inactive: [1] | [2] | [3] | [17] | [7] | [9] | [10] | [19] | [11] | [12] | [13] | [14] | [15] | [16]

CCN(CC)CC(=O)Nc1c(C)cccc1C
inactive: [1] | [2] | [3] | [17] | [7] | [8] | [12] | [13] | [14] | [20] | [15]
